According to PubChem BioAssay (NCATS):
Records with an inconclusive call do not appear. A call without a number means that no potency is given here. The source made the active and inactive calls. Unless noted, calls follow the shape of the dose curve; as a rule, active = well fitted curve in the direction sought with a large enough effect; inconclusive = small, poorly fitted or top-dose-only effect, or another doubt; inactive = no such curve, though single readings can be large; an effect the other way counts as inactive or inconclusive.

How the values were obtained:
[1] = Cytometric Cell-Based qHTS for Inhibitors of the mTORC1 Signaling Pathway in MEF (Tsc2-/-, p53-/-) Cells (AID 2660);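 also: Tsc2 and p53 null MEFs carrying empty vector with compound for 24 h; percent of cells above a phospho-rpS6 to PI ratio cutoff in each well; series mostly up to about 38 µM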
Method in brief: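 Percent of cells positive for normalized phospho-S6 staining is reported, with the cutoff set from rapamycin (7.5 nM) versus DMSO wells. Tsc2-/-, p53-/- MEFs received compound for 24 hrs.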

[2] = High Content Imaging Cell-Based qHTS for Inhibitors of the mTORC1 Signaling Pathway in MEF (Tsc2-/-, p53-/-) Cells (AID 2666);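 also: percent of cells scored positive for phospho-rpS6 Ser235/236 immunostaining by imaging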
Method in brief: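 Inhibition of rpS6 phosphorylation is measured by immunofluorescence imaging in empty-vector Tsc2-/-, p53-/- mouse embryonic fibroblasts after 24 hrs compound exposure at 37 degree Celsius. Results are reported as % positive cells per well.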

[3] = High Content Imaging Cell-Based qHTS for Inhibitors of the mTORC1 Signaling Pathway in MEF Cells (AID 2667);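 also: Tsc2-/- p53-/- MEFs stably re-expressing wild-type Tsc2 exposed 24 h; series mostly up to about 38 µM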
Method in brief: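 Fixed-cell imaging of phospho-S6 (Ser235/236, Alexa-488) after 24 hrs of compound treatment at 37 degree Celsius. Signal was normalized to Hoechst, and thresholds from the highest and lowest wells split cells into % active versus % non-active.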

[4] = Cytometry Cell-Based qHTS for Inhibitors of the mTORC1 Signaling Pathway in MEF cells (AID 2668);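 also: Tsc2-/- p53-/- mouse embryonic fibroblasts stably re-expressing wild-type Tsc2; percent cells positive for phospho-rpS6 Ser235/236 relative to propidium iodide stain; series mostly up to about 38 µM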
Method in brief: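 Phospho-rpS6 (Ser235/236) immunofluorescence over PI signal, scored as % positive cells using thresholds from 7.5 nM rapamycin and DMSO wells, after 24 h compound exposure of WT-Tsc2-rescued Tsc2-/-, p53-/- MEFs. PI cell count recorded for viability.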

[5] = Validation screen for small molecules that induce DNA re-replication in MCF 10A normal breast cells (AID 463097); also: nearly all actives have a fitted effect of over 60% in size; also: potency is read from the fitted curve at half-maximal effect
Method in brief: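 Read-out is Hoechst total nuclear intensity by fluorescence scanning imager, flagging increased high-DNA-content nuclei. Compounds were incubated with MCF 10A cells for 48 hr (37 C, 5% CO2) before 40 min staining.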

[6] = target: Ubiquitin carboxyl-terminal hydrolase 2 (Homo sapiens) (UniProt O75604); assay: qHTS Validation Assay for Inhibitors of Ubiquitin-specific Protease USP2a Using CHOP2 as the Reporter (AID 463106)
Method in brief: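 Inhibition is expressed relative to NEM as the full-inhibition control, with concentration-response curves classed by fit quality, magnitude and activity. Enzyme (USP2 core, 10nM) meets 25nM Ub-CHOP2 after compound preincubation; readings are taken at 60min.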

[7] = target: DNA polymerase III PolC-type (Bacillus subtilis (strain 168)) (UniProt P13267); assay: qHTS Validation Assay for the Inhibitors of DNA Replication in Gram-Positive Bacteria (AID 485295);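 also: reconstituted holoenzyme with PolC plus beta clamp SSB and primase; PicoGreen fluorescence of double-stranded DNA made on primed circular M13 template; series mostly up to about 57 µM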
Method in brief: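 Double-stranded DNA product detected by PicoGreen fluorescence after EDTA quench. Compound incubated with B. subtilis holoenzyme (PolC, beta subunit, SSB, primase) before substrate addition; primed replication of M13Gori with dNTPs and NTPs at room temperature; DMSO defines 0% inhibition.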

[8] = target: Tumor susceptibility gene 101 protein (Homo sapiens) (UniProt Q99816); assay: qHTS Validation Assay for Iinhibitors of HIV-1 Budding by Blocking the Interaction of PTAP/TSG101 (AID 485342; calls by dose curve)
Method in brief: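 Fluorescence polarization of 50 nM FITC-PTAP peptide bound to 10 uM Tsg101 binding domain was read after 20 min room-temperature incubation with compounds, in 10 mM HEPES pH 7.5, 0.15 M NaCl, 0.01% Tween 20.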

[9] = qHTS Validation Assay to Find Inhibitors of Chronic Active B-Cell Receptor Signaling (AID 485345; active = well fitted curve in the direction sought with a large enough effect in the main read-out, with a control signal flat, not every such curve was filed as active)
Method in brief: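 TMD8 ABC-DLBCL cells with dox-inducible green luciferase–IκBα fusion and red native luciferase; compounds 46 uM–3 nM, 4 h at 37C with doxycycline in 0.5% FBS IMDM. Green/red ratio normalized to basal and 10 uM MG-132.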

Sequence of Ubiquitin carboxyl-terminal hydrolase 2 (Homo sapiens) (O75604 whole entry, looked up): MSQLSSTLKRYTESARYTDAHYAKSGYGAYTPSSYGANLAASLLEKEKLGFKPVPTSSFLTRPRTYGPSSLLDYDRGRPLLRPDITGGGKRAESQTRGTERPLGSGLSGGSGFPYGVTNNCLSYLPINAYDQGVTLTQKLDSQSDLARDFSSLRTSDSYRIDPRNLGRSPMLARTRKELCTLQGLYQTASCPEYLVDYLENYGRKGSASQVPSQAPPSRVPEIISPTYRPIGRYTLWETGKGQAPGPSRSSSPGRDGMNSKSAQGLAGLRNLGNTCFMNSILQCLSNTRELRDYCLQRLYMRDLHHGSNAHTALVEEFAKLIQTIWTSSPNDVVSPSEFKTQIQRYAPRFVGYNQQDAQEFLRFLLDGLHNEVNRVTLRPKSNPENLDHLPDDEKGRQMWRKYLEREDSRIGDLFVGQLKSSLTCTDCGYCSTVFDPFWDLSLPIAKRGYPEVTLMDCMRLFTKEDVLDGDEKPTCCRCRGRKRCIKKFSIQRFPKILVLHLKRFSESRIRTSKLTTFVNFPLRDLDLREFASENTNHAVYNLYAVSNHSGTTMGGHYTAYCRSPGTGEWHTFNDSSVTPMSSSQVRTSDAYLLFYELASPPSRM
Sequence of Tumor susceptibility gene 101 protein (Homo sapiens) (Q99816 whole entry, looked up, the tested form may be a part): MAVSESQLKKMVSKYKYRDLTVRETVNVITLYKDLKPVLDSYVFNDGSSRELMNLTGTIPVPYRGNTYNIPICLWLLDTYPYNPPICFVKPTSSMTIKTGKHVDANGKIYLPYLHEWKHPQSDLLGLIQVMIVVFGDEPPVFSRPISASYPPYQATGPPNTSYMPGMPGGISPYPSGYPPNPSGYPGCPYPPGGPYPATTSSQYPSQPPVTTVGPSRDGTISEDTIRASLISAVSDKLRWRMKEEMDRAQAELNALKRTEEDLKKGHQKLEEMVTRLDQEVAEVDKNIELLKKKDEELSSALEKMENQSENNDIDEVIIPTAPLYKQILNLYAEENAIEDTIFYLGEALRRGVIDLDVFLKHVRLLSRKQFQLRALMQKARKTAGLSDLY
Sequence of DNA polymerase III PolC-type (Bacillus subtilis (strain 168)) (P13267 whole entry, looked up): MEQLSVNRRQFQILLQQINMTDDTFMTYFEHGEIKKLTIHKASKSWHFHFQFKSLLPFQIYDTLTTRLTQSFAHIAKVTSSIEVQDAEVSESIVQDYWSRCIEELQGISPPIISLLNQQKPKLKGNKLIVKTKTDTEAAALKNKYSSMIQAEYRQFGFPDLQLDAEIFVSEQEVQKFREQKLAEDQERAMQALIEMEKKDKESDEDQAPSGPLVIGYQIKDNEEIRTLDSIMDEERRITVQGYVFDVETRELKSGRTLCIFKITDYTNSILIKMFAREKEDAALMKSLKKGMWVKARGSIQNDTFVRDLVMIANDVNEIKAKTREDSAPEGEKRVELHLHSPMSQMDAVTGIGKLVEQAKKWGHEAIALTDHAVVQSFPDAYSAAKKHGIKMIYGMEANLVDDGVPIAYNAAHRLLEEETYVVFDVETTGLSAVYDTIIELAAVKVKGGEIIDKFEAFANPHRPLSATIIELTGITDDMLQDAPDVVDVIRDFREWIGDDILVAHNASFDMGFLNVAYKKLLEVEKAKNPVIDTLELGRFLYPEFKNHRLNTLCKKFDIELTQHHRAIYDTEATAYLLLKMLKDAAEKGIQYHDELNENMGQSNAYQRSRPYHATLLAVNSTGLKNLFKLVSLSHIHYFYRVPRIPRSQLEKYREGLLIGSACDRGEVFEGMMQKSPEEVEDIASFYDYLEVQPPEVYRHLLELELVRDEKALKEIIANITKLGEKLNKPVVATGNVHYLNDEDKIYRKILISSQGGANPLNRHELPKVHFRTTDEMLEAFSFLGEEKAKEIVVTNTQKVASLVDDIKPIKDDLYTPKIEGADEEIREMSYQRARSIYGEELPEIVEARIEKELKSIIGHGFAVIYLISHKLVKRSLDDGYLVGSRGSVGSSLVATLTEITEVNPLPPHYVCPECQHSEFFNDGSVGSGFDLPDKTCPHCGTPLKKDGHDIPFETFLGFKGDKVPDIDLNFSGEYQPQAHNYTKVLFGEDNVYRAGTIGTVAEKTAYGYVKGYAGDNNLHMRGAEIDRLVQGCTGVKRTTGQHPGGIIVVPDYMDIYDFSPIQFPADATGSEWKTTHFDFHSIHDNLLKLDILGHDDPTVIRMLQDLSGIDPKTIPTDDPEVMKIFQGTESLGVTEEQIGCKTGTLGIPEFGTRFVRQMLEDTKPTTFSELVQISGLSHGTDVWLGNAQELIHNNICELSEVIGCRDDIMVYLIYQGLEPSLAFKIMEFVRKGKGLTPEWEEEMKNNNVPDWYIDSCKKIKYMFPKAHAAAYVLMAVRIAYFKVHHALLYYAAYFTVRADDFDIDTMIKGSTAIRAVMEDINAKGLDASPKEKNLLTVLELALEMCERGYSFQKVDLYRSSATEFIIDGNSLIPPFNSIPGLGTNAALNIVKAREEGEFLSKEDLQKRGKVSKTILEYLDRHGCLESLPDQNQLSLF

| Structure (SMILES) | outcome [1] | Potency [2] | Potency [3] | Potency [4] | Potency [5] | Potency [6] | Potency [7] | outcome [8] | outcome [9] |
| --- | --- | --- | --- | --- | --- | --- | --- | --- | --- |
| NC(N)=NC(N)=Nc1ccccc1 | inactive | inactive | inactive | inactive | inactive | inactive | inactive | inactive | inactive |
| Nc1ncnc2c1ncn2C1CCCC1 | inactive | inactive | inactive | inactive | inactive | inactive | inactive | inactive | inactive |
| Cc1nc(N=Nc2ccc(S(=O)(=O)O)cc2S(=O)(=O)O)c(COP(=O)(O)O)c(C=O)c1O | inactive | inactive | inactive | inactive | inactive | inactive | inactive | inactive | inactive |
| CC1CCN=C(N)S1 (configuration not stated) | inactive | inactive | inactive | inactive | inactive | inactive | inactive | inactive | inactive |
| CCCCS(=N)(=O)CC[C@H](N)C(=O)O (some centres not stated) | inactive | inactive | inactive | inactive | inactive | inactive | inactive | inactive | inactive |
| OC[C@H]1O[C@@H](n2cnc3cncnc32)[C@H](O)[C@@H]1O | inactive | inactive | inactive | inactive | inactive | inactive | inactive | inactive | inactive |
| CC(N)=O | inactive | inactive | inactive | inactive | inactive | inactive | inactive | inactive | inactive |
| COC1(C2=NCCN2)COc2ccccc2O1 (configuration not stated) | inactive | inactive | inactive | inactive | inactive | inactive | inactive | inactive | inactive |
| O=C(O)C1=CCNCC1 | inactive | inactive | inactive | inactive | inactive | inactive | inactive | inactive | inactive |
| CC(N)=NCCCC[C@@H](N)C(=O)O | inactive | inactive | inactive | inactive | inactive | inactive | inactive | inactive | inactive |
| O=[N+]([O-])c1cccc2c(Br)[nH]nc12 | inactive | inactive | inactive | inactive | inactive | inactive | inactive | inactive | inactive |
| CC(=O)O[C@H]1CC2(C)[C@@H](C[C@@H](O)[C@H]3[C@@]4(C)CC[C@@H](O)[C@@H](C)[C@@H]4CC[C@@]32C)C1=C(CCC=C(C)C)C(=O)O (some centres not stated) | inactive | inactive | inactive | inactive | inactive | inactive | inactive | inactive | inactive |
| CCSC(=N)N | inactive | inactive | inactive | inactive | inactive | inactive | inactive | inactive | inactive |
| Oc1cc(O)c2c(c1)O[C@H](c1ccc(O)c(O)c1)[C@@H](O)C2 | inactive | inactive | inactive | inactive | inactive | inactive | inactive | inactive | inactive |
| NCCC1CCCC(CCN)N1 (configuration not stated) | inactive | inactive | inactive | inactive | inactive | inactive | inactive | inactive | inactive |
| C[C@@]1(C2CCCC2)Cc2cc(OCC(=O)O)c(Cl)c(Cl)c2C1=O | inactive | inactive | inactive | inactive | inactive | inactive | inactive | inactive | inactive |
| O=C(O)C1CCCNC1 (configuration not stated) | inactive | inactive | inactive | inactive | inactive | inactive | inactive | inactive | inactive |
| O=c1ccn([C@@H]2O[C@H](COP(=O)(O)OP(=O)(O)O)[C@@H](O)[C@H]2O)c(=O)[nH]1 | inactive | inactive | inactive | inactive | inactive | inactive | inactive | inactive | inactive |
| Nn1nnc2ccccc21 | inactive | inactive | inactive | inactive | inactive | inactive | inactive | inactive | inactive |
| CC(=O)[C@H]1CCC2C3CC=C4C[C@@H](OS(=O)(=O)O)CC[C@]4(C)C3CC[C@@]21C (some centres not stated) | inactive | inactive | inactive | inactive | inactive | inactive | inactive | inactive | inactive |
| CC(=O)NCCc1c[nH]c2ccc(O)cc12 | inactive | inactive | inactive | inactive | inactive | inactive | inactive | inactive | inactive |
| C[C@H](O)C(=O)C1=Nc2c(nc(N)[nH]c2=O)NC1 | inactive | inactive | inactive | inactive | inactive | inactive | inactive | inactive | inactive |
| O=C(O)C1=CCCNC1 | inactive | inactive | inactive | inactive | inactive | inactive | inactive | inactive | inactive |
| N[C@@H](CS(=O)O)C(=O)O | inactive | inactive | inactive | inactive | inactive | inactive | inactive | inactive | inactive |
| N=C(N)c1ccccc1 | inactive | inactive | inactive | inactive | inactive | inactive | inactive | inactive | inactive |
| c1ccc2nc(C3=NCCN3)ccc2c1 | inactive | inactive | inactive | inactive | inactive | inactive | inactive | inactive | inactive |
| NCCCNCCCCNCCCN | inactive | inactive | inactive | inactive | inactive | inactive | inactive | inactive | inactive |

| Structure (SMILES) | outcome [1] | Potency [2] | Potency [3] | Potency [4] | Potency [5] | Potency [6] | Potency [7] | outcome [8] | outcome [9] |
| --- | --- | --- | --- | --- | --- | --- | --- | --- | --- |
| CCN1C(=O)C=CC1=O | inactive | inactive | inactive | inactive | 20 µM (active) | inactive | inactive | inactive | inactive |
| CNc1cc(NS(=O)(=O)c2ccc(N)cc2)nc(NC)n1 | inactive | inactive | inactive | inactive | inactive | inactive | inactive | inactive | inactive |
| Oc1cc2c(cc1O)C(c1ccccc1)CNCC2 (configuration not stated) | inactive | inactive | inactive | inactive | inactive | inactive | inactive | inactive | inactive |
| COc1ccc(-c2ccc(N)[n+](CCCC(=O)O)n2)cc1 | inactive | inactive | inactive | inactive | inactive | inactive | inactive | inactive | inactive |
| CSC(=N)N | inactive | inactive | inactive | inactive | inactive | inactive | inactive | inactive | inactive |
| N[C@H](C(=O)O)[C@H]1C[C@@H]1C(=O)O | inactive | inactive | inactive | inactive | inactive | inactive | inactive | inactive | inactive |
| CN(C)C(=O)/N=N/C(=O)N(C)C | inactive | inactive | inactive | inactive | inactive | inactive | inactive | inactive | inactive |
| COc1cc(N)c(Cl)cc1C(=O)OCCN1CCCCC1 | inactive | inactive | inactive | inactive | inactive | inactive | inactive | inactive | inactive |
| O=C(O)/C=C/c1cnc[nH]1 | inactive | inactive | inactive | inactive | inactive | inactive | inactive | inactive | inactive |
| C[C@@H](NCCc1ccc(O)cc1)[C@@H](O)c1ccc(O)cc1 | inactive | inactive | inactive | inactive | inactive | inactive | inactive | inactive | inactive |
| [Li+] | inactive | inactive | inactive | inactive | inactive | inactive | inactive | inactive | inactive |
| CC(C)(C)NCC(O)COc1cccc2[nH]c(=O)[nH]c12 (configuration not stated) | inactive | inactive | inactive | inactive | inactive | inactive | inactive | inactive | inactive |
| NC1(C(=O)O)CC1 | inactive | inactive | inactive | inactive | inactive | inactive | inactive | inactive | inactive |
| Cn1ccnc1 | inactive | inactive | inactive | inactive | inactive | inactive | inactive | inactive | inactive |
| Nc1ccc(-c2ccc3ccccc3n2)cc1 | inactive | inactive | inactive | inactive | 12.6 µM (active) | inactive | inactive | inactive | inactive |
| O=C1C2C=CC=CC2=NC(=S)N1CCN1CCC(=C(c2ccc(F)cc2)c2ccc(F)cc2)CC1 (configuration not stated) | inactive | inactive | inactive | inactive | 7.08 µM (active) | inactive | inactive | inactive | inactive |
| C=C(C)C1CC=C(C(=O)O)CC1 (configuration not stated) | inactive | inactive | inactive | inactive | inactive | inactive | inactive | inactive | inactive |
| NOCC(=O)O | inactive | inactive | inactive | inactive | inactive | inactive | inactive | inactive | inactive |
| NC1(C(=O)O)CCCCC1 | inactive | inactive | inactive | inactive | inactive | inactive | inactive | inactive | inactive |
| O=c1[nH]ccc2c(O)cccc12 | inactive | inactive | inactive | inactive | inactive | inactive | inactive | inactive | inactive |
| N[C@H](C(=O)O)[C@H](O)C(=O)O | inactive | inactive | inactive | inactive | inactive | inactive | inactive | inactive | inactive |
| COc1ccc(C(=O)NCc2cccnc2)cc1C(=O)NCc1cccnc1 | inactive | inactive | inactive | inactive | inactive | inactive | inactive | inactive | inactive |
| COc1ccc(CCN(C)CCc2ccc(OC)c(OC)c2)cc1OC | inactive | inactive | inactive | inactive | inactive | inactive | inactive | inactive | inactive |
| OCC1NCC(O)C(O)C1O (configuration not stated) | inactive | inactive | inactive | inactive | inactive | inactive | inactive | inactive | inactive |
| CNC(=O)c1cc2c(cn1)[nH]c1ccccc12 | inactive | inactive | inactive | inactive | inactive | inactive | inactive | inactive | inactive |
| CC[C@H](NC(=O)c1c(C)c(-c2ccccc2)nc2ccccc12)c1ccccc1 | inactive | inactive | inactive | inactive | inactive | inactive | inactive | inactive | inactive |
